The values that follow come from article PMC11006913.

What all share (test): PBM; 200 nM protein, PBS
Conditions in all cases: dsDNA, one strand shown

Experiment [1] has as its target T1, SIX6 (Homo sapiens, UniProt O95475 114-200, T165P).
T1 sequence: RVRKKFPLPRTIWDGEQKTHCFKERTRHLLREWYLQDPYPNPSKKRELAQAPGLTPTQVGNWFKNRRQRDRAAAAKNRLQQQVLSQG

The target of experiment [2] is T2, SIX6 (Homo sapiens, UniProt O95475 114-200, H141N).
T2 sequence: T1 sequence with H28N, P52T

In experiment [3] the target is T3, SIX6 (Homo sapiens, UniProt O95475 114-200, T165G).
T3 sequence: T1 sequence with P52G

The target of experiment [4] is T4, SIX6 (Homo sapiens, UniProt O95475 114-200, T139Q).
T4 sequence: T1 sequence with T26Q, P52T

Experiment [5] deals with T5, SIX6 (Homo sapiens, UniProt O95475 114-200, T165A).
T5 sequence: T1 sequence with P52A

In experiment [6] the target is T6, SIX6 (Homo sapiens, UniProt O95475 114-200, L167V).
T6 sequence: T1 sequence with P52T, L54V

Experiment [7] deals with T7, VENTX (Homo sapiens, UniProt O95231 78-163, Y115F).
T7 sequence: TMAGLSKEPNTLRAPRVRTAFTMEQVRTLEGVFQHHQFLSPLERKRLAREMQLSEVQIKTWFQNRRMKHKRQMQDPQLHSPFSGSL

Experiment [8] deals with HOXA2 (Homo sapiens, UniProt O43364 129-215, R185T).
Experiment [9] deals with MSX2 (Homo sapiens, UniProt P35548 130-214, R199I).
Experiment [10] deals with HOXA2 (Homo sapiens, UniProt O43364 129-215, R185K).
For experiment [11], the target named is T8, PAX4 (Homo sapiens, UniProt O43316 9-242).
T8 sequence: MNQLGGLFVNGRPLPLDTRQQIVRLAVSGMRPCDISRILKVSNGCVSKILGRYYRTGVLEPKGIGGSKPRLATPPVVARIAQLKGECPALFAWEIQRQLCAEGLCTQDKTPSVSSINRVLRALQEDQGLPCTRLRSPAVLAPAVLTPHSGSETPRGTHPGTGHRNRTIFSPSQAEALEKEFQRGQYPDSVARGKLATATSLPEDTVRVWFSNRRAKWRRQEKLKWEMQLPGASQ

The target in experiment [12] is PITX2 (Homo sapiens, UniProt Q99697 72-157).
Experiment [13] addresses T9, PAX4 (Homo sapiens, UniProt O43316 9-242, F177V).
T9 sequence: T8 sequence with F169V

For experiment [14], the target named is T10, PAX4 (Homo sapiens, UniProt O43316 9-242, F177Y).
T10 sequence: T8 sequence with F169Y

Experiment [15] deals with T11, PAX4 (Homo sapiens, UniProt O43316 9-242, R227W).
T11 sequence: T8 sequence with R219W

The target of experiment [16] is HOXB6 (Homo sapiens, UniProt P17509 132-218, K202E).
Experiment [17] addresses HOXA4 (Homo sapiens, UniProt Q00056 201-287, R217L).
For experiment [18], the target named is HOXB6 (Homo sapiens, UniProt P17509 132-218).
In experiment [19] the target is ALX3 (Homo sapiens, UniProt O95076 139-225, N203Q).
Experiment [20] concerns the target ALX3 (Homo sapiens, UniProt O95076 139-225).
Experiment [21] concerns the target ALX3 (Homo sapiens, UniProt O95076 139-225, N203S).
For experiment [22], the target named is T12, SIX6 (Homo sapiens, UniProt O95475 114-200, L167M).
T12 sequence: T1 sequence with P52T, L54M

Substitutions are numbered along the chain they refer to.

ALX3 (Homo sapiens, UniProt O95076 139-225, N203S), sequence (O95076 139-225 N203S): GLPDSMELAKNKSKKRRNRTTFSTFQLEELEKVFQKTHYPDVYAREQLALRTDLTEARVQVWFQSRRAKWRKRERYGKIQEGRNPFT
ALX3 (Homo sapiens, UniProt O95076 139-225), sequence (O95076 139-225): as the sequence (O95076 139-225 N203S) above, with S65N counted along it
ALX3 (Homo sapiens, UniProt O95076 139-225, N203Q), sequence (O95076 139-225 N203Q): as the sequence (O95076 139-225 N203S) above, with S65Q counted along it
MSX2, sequence (P35548 130-214 R199I): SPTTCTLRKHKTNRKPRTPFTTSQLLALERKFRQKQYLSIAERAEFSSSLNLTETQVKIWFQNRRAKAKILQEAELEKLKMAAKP
HOXA2 (Homo sapiens, UniProt O43364 129-215, R185T), sequence (O43364 129-215 R185T): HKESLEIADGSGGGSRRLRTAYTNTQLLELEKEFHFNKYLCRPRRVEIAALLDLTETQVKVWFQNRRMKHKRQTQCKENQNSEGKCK
HOXA2 (Homo sapiens, UniProt O43364 129-215, R185K), sequence (O43364 129-215 R185K): as the sequence (O43364 129-215 R185T) above, with T57K counted along it
HOXB6 (Homo sapiens, UniProt P17509 132-218, K202E), sequence (P17509 132-218 K202E): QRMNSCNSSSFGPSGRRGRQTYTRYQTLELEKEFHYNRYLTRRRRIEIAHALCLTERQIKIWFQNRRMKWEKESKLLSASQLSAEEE
HOXA4, sequence (Q00056 201-287 R217L): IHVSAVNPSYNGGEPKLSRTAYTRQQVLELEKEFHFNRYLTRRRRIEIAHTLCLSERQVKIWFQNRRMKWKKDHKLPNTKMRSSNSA
HOXB6 (Homo sapiens, UniProt P17509 132-218), sequence (P17509 132-218): as the sequence (P17509 132-218 K202E) above, with E71K counted along it

In the case of GACGATCC, in experiment [1], the binding signal is 9.26 upbm affinity estimate (log intensity, higher = more binding, comparable within an allelic series). Regarding AACGATAC, the binding signal in experiment [2] was 11.1 upbm affinity estimate (log intensity, higher = more binding, comparable within an allelic series); in [3] it was 11.2 upbm affinity estimate (log intensity, higher = more binding, comparable within an allelic series); in experiment [4], 11.2 upbm affinity estimate (log intensity, higher = more binding, comparable within an allelic series); in experiment [5], 11 upbm affinity estimate (log intensity, higher = more binding, comparable within an allelic series); in experiment [6], 10.9 upbm affinity estimate (log intensity, higher = more binding, comparable within an allelic series).

In the case of CCGGATAC, the binding signal in experiment [1] was 9.26 upbm affinity estimate (log intensity, higher = more binding, comparable within an allelic series).

For GGATCGGA, the binding signal in [1] is 9.23 upbm affinity estimate (log intensity, higher = more binding, comparable within an allelic series). The same measure, in the same setting: for GGGGATAC the value was 9.17 upbm affinity estimate (log intensity, higher = more binding, comparable within an allelic series); for CCCGATAC, 9.17 upbm affinity estimate (log intensity, higher = more binding, comparable within an allelic series). Still for that read-out and setting: for AGGGGATC the value was 9.22 upbm affinity estimate (log intensity, higher = more binding, comparable within an allelic series); for CCGGATCA, 9.33 upbm affinity estimate (log intensity, higher = more binding, comparable within an allelic series).

With CTAATCAC, the binding signal was 11.7 upbm affinity estimate (log intensity, higher = more binding, comparable within an allelic series) in experiment [7]; 12.7 upbm affinity estimate (log intensity, higher = more binding, comparable within an allelic series) in experiment [8]; 11.1 upbm affinity estimate (log intensity, higher = more binding, comparable within an allelic series) in experiment [9]; 13.3 upbm affinity estimate (log intensity, higher = more binding, comparable within an allelic series) in experiment [10].

For TCTGATCA, the binding signal in experiment [11] was 10.5 upbm affinity estimate (log intensity, higher = more binding, comparable within an allelic series); in experiment [12], 9.44 upbm affinity estimate (log intensity, higher = more binding, comparable within an allelic series); in [13], 9.89 upbm affinity estimate (log intensity, higher = more binding, comparable within an allelic series); in [14] it was 9.94 upbm affinity estimate (log intensity, higher = more binding, comparable within an allelic series); in [15], 9.94 upbm affinity estimate (log intensity, higher = more binding, comparable within an allelic series).

For the sequence GATATGGC, the binding signal in experiment [1] is 9.27 upbm affinity estimate (log intensity, higher = more binding, comparable within an allelic series). CGGGTATC: the binding signal in [1] is 9.28 upbm affinity estimate (log intensity, higher = more binding, comparable within an allelic series); in experiment [4] it was 11.1 upbm affinity estimate (log intensity, higher = more binding, comparable within an allelic series). GTCGATTA: in [7], the binding signal was 10.9 upbm affinity estimate (log intensity, higher = more binding, comparable within an allelic series).

As for AATCGATT, the binding signal was 10.7 upbm affinity estimate (log intensity, higher = more binding, comparable within an allelic series) in [7]; 9.7 upbm affinity estimate (log intensity, higher = more binding, comparable within an allelic series) in [16]; 12 upbm affinity estimate (log intensity, higher = more binding, comparable within an allelic series) in experiment [17]; 11 upbm affinity estimate (log intensity, higher = more binding, comparable within an allelic series) in experiment [18]. As to TAGTCACA, the binding signal in experiment [11] was 10.1 upbm affinity estimate (log intensity, higher = more binding, comparable within an allelic series). As to ACCGATCA, the binding signal in experiment [7] is 9.96 upbm affinity estimate (log intensity, higher = more binding, comparable within an allelic series). For the sequence GCTATCAC, the binding signal in experiment [1] is 9.24 upbm affinity estimate (log intensity, higher = more binding, comparable within an allelic series). Take GGATACCC: the binding signal in experiment [1] is 9.29 upbm affinity estimate (log intensity, higher = more binding, comparable within an allelic series). As for CGGATCGC, the binding signal in experiment [1] was 9.17 upbm affinity estimate (log intensity, higher = more binding, comparable within an allelic series). Still for that read-out and setting: for GGGGATCA the value was 9.12 upbm affinity estimate (log intensity, higher = more binding, comparable within an allelic series).

Consider TCTTATCA, for which the binding signal in experiment [11] is 10.6 upbm affinity estimate (log intensity, higher = more binding, comparable within an allelic series); in [19] it was 8.33 upbm affinity estimate (log intensity, higher = more binding, comparable within an allelic series); in experiment [20], 9.29 upbm affinity estimate (log intensity, higher = more binding, comparable within an allelic series); in [21], 8.36 upbm affinity estimate (log intensity, higher = more binding, comparable within an allelic series). As to CGTGTAAA, the binding signal in experiment [11] was 10.4 upbm affinity estimate (log intensity, higher = more binding, comparable within an allelic series). For the sequence CCGATACC, the binding signal was 9.05 upbm affinity estimate (log intensity, higher = more binding, comparable within an allelic series) in experiment [1] and 10 upbm affinity estimate (log intensity, higher = more binding, comparable within an allelic series) in [22]. Take AAATGGGT: the binding signal in experiment [7] was 10.2 upbm affinity estimate (log intensity, higher = more binding, comparable within an allelic series); in experiment [19], 8.27 upbm affinity estimate (log intensity, higher = more binding, comparable within an allelic series); in experiment [20], 9.3 upbm affinity estimate (log intensity, higher = more binding, comparable within an allelic series); in experiment [21], 8.31 upbm affinity estimate (log intensity, higher = more binding, comparable within an allelic series).

Turning to AATCGTAT, the binding signal was 10.8 upbm affinity estimate (log intensity, higher = more binding, comparable within an allelic series) in [11] and 10.3 upbm affinity estimate (log intensity, higher = more binding, comparable within an allelic series) in experiment [13].

Turning to CCTGGATC, the binding signal in experiment [1] was 9.18 upbm affinity estimate (log intensity, higher = more binding, comparable within an allelic series). As to AATCGGTC, in experiment [7], the binding signal was 10.1 upbm affinity estimate (log intensity, higher = more binding, comparable within an allelic series). In the case of CGCGGATC, the binding signal in experiment [1] was 9.18 upbm affinity estimate (log intensity, higher = more binding, comparable within an allelic series). The same measure, in the same setting: for ACGGATCG the value was 9.19 upbm affinity estimate (log intensity, higher = more binding, comparable within an allelic series).

Consider GGGATCAC, for which the binding signal was 9.32 upbm affinity estimate (log intensity, higher = more binding, comparable within an allelic series) in experiment [1] and 11.1 upbm affinity estimate (log intensity, higher = more binding, comparable within an allelic series) in [4]. As to AGGGATCG, the binding signal in experiment [1] was 9.2 upbm affinity estimate (log intensity, higher = more binding, comparable within an allelic series). On to ATCGATCG, for which the binding signal in experiment [11] is 10.5 upbm affinity estimate (log intensity, higher = more binding, comparable within an allelic series); in experiment [13] it was 10 upbm affinity estimate (log intensity, higher = more binding, comparable within an allelic series); in experiment [14], 10.1 upbm affinity estimate (log intensity, higher = more binding, comparable within an allelic series). On to GATTTTCA, for which the binding signal in experiment [11] is 10.7 upbm affinity estimate (log intensity, higher = more binding, comparable within an allelic series). Turning to CGATCCGC, the binding signal in [1] is 9.21 upbm affinity estimate (log intensity, higher = more binding, comparable within an allelic series). The same measure, in the same setting: then CGTGATCC, with 9.16 upbm affinity estimate (log intensity, higher = more binding, comparable within an allelic series). ACGATCCG: the binding signal in experiment [1] was 9.21 upbm affinity estimate (log intensity, higher = more binding, comparable within an allelic series); in [22], 9.98 upbm affinity estimate (log intensity, higher = more binding, comparable within an allelic series).
